Test results from ChEMBL document CHEMBL1201862, “PubChem BioAssay data set” (2004).
About 3,500 (8%) of roughly 44,000 sequences were called active. Cut-off read from the data, not from the text of the source: active = GI50 up to about 1.1 µM and inactive = higher. These entries were drawn from the full list. Results with a measured potency or affinity are listed apart.

Each substance was assayed on PC-3.

| Substance | GI50 [µM] |
| --- | --- |
| [Bis(aminomethyl)pentamethylenesilane]tetrachloropaltinum(IV), CHEMBL2146204 | 1.83 |
| [Bis(aminomethyl)dimethylsilane]tetrachloroplatinum(IV), CHEMBL2146190 | 22.9 |
| [Bis(aminomethyl)tetramethylenesilane]tetrachloropaltinum(IV), CHEMBL2146189 | 8.36 |
| CISPLATIN, CHEMBL11359 | 5.01 |
| [Bis(aminomethyl)tetramethylenesilane]dichloropaltinum(II), CHEMBL2146205 | 7.19 |
| [Bis(aminomethyl)pentamethylenesilane]dichloropaltinum(II), CHEMBL2146202 | 1.64 |
